# Source: PubChem (National Center for Advancing Translational Sciences (NCATS))
# IP6K1 inhibitor – Primary qHTS assay for small molecule inhibitors of Inositol hexaphosphate kinase 1 (IP6K1). Inositol hexakisphosphate kinase 1 (Homo sapiens), Q92551. 140,000 compounds, 0.81% hits. IP6K1 kinase, ADP-Glo luminescence, 2 h; stronger effect = lower value. activity change, % (series mostly up to about 58 µM); in the data active means activity change below about -25%; further: on the % scale 0 is the no-effect control and ±100 the full control effect
#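 ADP-Glo luminescence measures ADP made by human IP6K1 during a 2 h RT reaction with ATP/IP6 (mix at 1.3 mM/130 uM); top library doses 57.5 and 19.1 uM final.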
# KDM5B inh – Primary screen for KDM5B Histone Demethylases FDH-coupled qHTS | Lysine-specific demethylase 5B (Homo sapiens), Q9UGL1 | KDM5B demethylase, FDH-coupled NADH fluorescence (FDH is formaldehyde dehydrogenase) | Potency, µM (titrated, usually from 57.7 µM), usual class: inhibitors | 220,000 compounds, 2.6% hits | AID 1347165, 2019; active means well fitted inhibition curve with a large enough effect; inconclusive means small, poorly fitted or top-dose-only effect; inactive means no such curve, though single readings can be large or run the other way; further: potency means the concentration at half of the fitted maximal effect; 0% is about no effect; nearly all actives have a fitted effect of over 70% in size
#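 Compound dilutions met 200 nM (final) KDM5BΔAP for 10 min at room temperature before substrate addition. The substrate mix held 12.5 µM H3K4me3 with cofactors 25 µM α-ketoglutarate and 50 µM Fe²⁺. NADH signal gain over 30 min defined activity.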
# An asterisk follows results filed as active; i = inactive; ? = inconclusive; nt = no result given; [ ] = dose if it differs, or a comment. In the library only some 2.7% were active in any assay of this set; here they are far more common.
SMILES,IP6K1 inhibitor,KDM5B inh
COCCNC(=O)c1nn(C)c2nc(-c3ccccc3OC)ccc12,-3,nt
O=C1CCCN1CC1CCN(C(=O)c2ccc(N3CCC(CO)C3)nc2)CC1 (stereo not given),5,?
O=C(Nc1ccc(Cl)cc1)c1nc2c(o1)CCN(Cc1ccncc1)CC2,2,i
CSCCc1nc(SCC(=O)Nc2ccc(C)cc2)[nH]c1C,nt,i
COc1ccc(-c2nccc3c(=O)cc(N4CCOCC4)oc23)cn1,-5,35µM*
CCC(C)NC(=O)Nc1ccc2c(c1)N(S(=O)(=O)CC)CC2 (stereo not given),nt,i
COc1ccc(CN(C)C(=O)Cn2nnnc2CN2CCOCC2)c2cccnc12,-2,22µM*
COc1ccc(S(=O)(=O)NC[C@@H]2C=C(C)[C@H](CC(=O)N3CCN(C)CC3)C[C@H]2C(C)C)cc1,13,i
COCc1c(C(=O)N[C@@H]2CN(c3ncccn3)C[C@H]2CN(C)C)noc1C,4,28µM*
COc1ccc(CCNC(=O)c2noc(-c3ccc[nH]c3=O)n2)cc1OC,0,32µM*
O=C(Nc1ccc(Cl)cc1F)N1CCc2nc3cc[nH]n3c(=O)c2C1,0,32µM*
O=C(NCCNc1cccnc1)C1CCC(=O)N(Cc2ccc(Cl)cc2)C1 (stereo not given),-14,11µM*
Cc1cnc2c(C(=O)NCc3cccnc3Oc3ccccc3)cnn2c1,4,?
O=C(Nc1cccc(C(F)(F)F)c1)c1noc2c1CCCCC2,nt,i
COc1ccc(Nc2nc(N)c(C(=O)c3ccc(Cl)cc3)s2)cc1,nt,i
CC(=O)NC1(C)CCCN(Cc2cccc(-c3ccc4c(ccn4C)c3)c2)C1 (stereo not given),-4,?
CC1Oc2ccc(NC(=O)c3c(F)cccc3F)cc2CN(Cc2ccc(Cl)cc2)C1=O (stereo not given),17,i
Cc1cc(F)ccc1-c1[nH]nc2ncc(-c3c(C)noc3C)nc12,4,?
CCC(=O)Oc1cccc2cc(-c3nc(-c4ccc(OC)cc4)no3)c(=O)oc12,nt,i
OC1(CN2CCCCC2)CCN(Cc2ccc(Cl)cc2)C1 (stereo not given),9,?
CN(C)C[C@@H]1CN(c2ccncn2)C[C@H]1NC(=O)c1cccc2[nH]ccc12,0,i
CN(C)C[C@@H]1CN(C)C[C@H]1NC(=O)c1ccccc1C(F)(F)F,-11,i
COC(=O)C(C(=O)OC)C(c1ccc(Br)cc1)C(C)C(=O)c1ccc(C)cc1C (stereo not given),nt,i
CCCc1ccc([S+](=O)([O-])N2CCC3(CC2)[C@@H](C(=O)OCC)[C@@H](O)C(=O)N3C(C)C)cc1,14,nt
COc1ccc(-c2ccnc3c(-c4ccc(F)cc4)c(C)nn23)cc1OC,-4,i
SMILES,IP6K1 inhibitor,KDM5B inh
Cc1ccsc1C(=O)NCc1nnc2ccc(-c3ccc(Cl)cc3)nn12,7,32µM*
CCN(CC)C(=O)CSc1nc2ccsc2c(=O)n1-c1cc(F)cc(F)c1,nt,i
COC(=O)c1cc(C(C)C)sc1NC(=O)Cc1c(Cl)cccc1Cl,nt,i
CN1Cc2ccc(NCc3ccccc3)nc2C(C)(C(=O)NCCOc2ccccc2)C1 (stereo not given),2,32µM*
Cc1nc2ncccn2c1C(=O)N1CCNCC(C(=O)O)C1 (stereo not given),-6,22µM*
COc1ccc(Cc2nnc(Nc3ccc4ccccc4c3)[nH]c2=O)cc1OC,nt,i
CCNc1ncnc2sc3c(c12)CCN(C(=O)NCCOC)C3,12,28µM*
CNC(=O)CCn1ncc2cc(OCc3ccccc3-c3cccc(OC)c3F)ccc21,6,?
Cc1cccc(NC(=O)N2CCc3c(c4ccccc4n3C)C2)c1C,-7,22µM*
COc1cccc(NC(=O)O[C@@H]2CO[C@H]3[C@@H]2OC[C@@H]3Nc2nccc(-c3ccc(-c4ccccc4)cc3)n2)c1,4,?
C#CCN(C)C(=O)C[C@@H]1c2nc(-c3cccnc3)sc2C[C@@H]2[C@](C)(CO)[C@H](O)CC[C@]21C,4,32µM*
COc1cccc(CN2CCCC3(COc4ccccc4C(=O)N3)C2)c1 (stereo not given),18,35µM*
Cc1cc(C)c(CNC(=O)c2cc(-c3ccc(CO)cc3)cc3c2OCCN3C)c(=O)[nH]1,-2,32µM*
CN1CCOc2c(C(=O)NCCc3cnc[nH]3)cc(-c3ccccc3)cc21,-17,32µM*
Cc1ccc(-c2ncc(NC(=O)c3cc(F)ccc3F)cn2)cc1,1,28µM*
c1cc2nc(C3CCCCN3)[nH]c2cn1 (stereo not given),15,?
